Experimental data taken from PubChem BioAssay.

Assays:
[1] = target: Tumor necrosis factor receptor superfamily member 10B (Homo sapiens) (UniProt O14763); test: viability loss of caspase-8 NB7 cells with TRAIL – with/without TRAIL, luminescence panel, confirmation (AID 651596); conditions: NB7 neuroblastoma + caspase-8, TRAIL sensitization, NB7 Caspase-8, with TRAIL, mean of runs, at 10 µM, stronger effect = higher value
[2] = as above; conditions: NB7 neuroblastoma + caspase-8, without TRAIL, NB7 Caspase-8, without TRAIL, mean of runs, at 10 µM

Tumor necrosis factor receptor superfamily member 10B (Homo sapiens), sequence (O14763 whole entry, looked up): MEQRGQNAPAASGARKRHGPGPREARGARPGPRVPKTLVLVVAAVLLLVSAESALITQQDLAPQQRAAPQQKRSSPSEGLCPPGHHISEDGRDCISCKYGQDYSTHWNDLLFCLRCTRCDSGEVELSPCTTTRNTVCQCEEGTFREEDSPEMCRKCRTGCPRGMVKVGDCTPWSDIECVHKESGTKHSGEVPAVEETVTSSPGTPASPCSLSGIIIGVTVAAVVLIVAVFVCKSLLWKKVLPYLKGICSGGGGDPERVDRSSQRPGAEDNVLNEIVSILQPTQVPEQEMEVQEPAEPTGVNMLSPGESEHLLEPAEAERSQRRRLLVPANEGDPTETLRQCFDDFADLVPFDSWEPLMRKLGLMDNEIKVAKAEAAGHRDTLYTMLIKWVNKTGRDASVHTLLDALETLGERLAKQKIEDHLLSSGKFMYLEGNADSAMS

Structure (SMILES)	activity [1] [%]	activity [2] [%]
CCOC(=O)[C@]12Cc3cc(Cl)ccc3[C@H]1N(C(C)C)C(=O)c1ccccc12	79.3	85.9
CC(=O)OC1C(=O)OCC23CCC4(C)OC4C2OC2CC(OC(=O)C=CC=CC(=O)OCCC1C)C3(C)C21CO1 (stereo not given)	89.6	92.9
CC12CCC(O)CC1CCC1C2CCC2(C)C(C3=CC(=O)OC3)C(O)CC12O (stereo not given)	80.4	53.5
CC1=CC2OC3CC4OC(=O)C=CC=CC(=O)OCCC(C)C(O)C(=O)OCC2(CC1)C4(C)C31CO1 (stereo not given)	75.6	80.9
CC12CCC(O)CC1CCC1C2CCC2(C)C(C3=CC(=O)OC3)CCC12O (stereo not given)	87.3	91.6
